Measurements published in PubChem BioAssay.
For some of these results: Entries with a potency or affinity are not part of this list. Results filed as inconclusive are left out. The list shows a part of the results. Active and inactive are the calls of the source. Unless noted, no rule for the calls is given here.

Experiments:
[1] = non-specific cell cytotoxicity, dose response, cytotoxicity control for PAX8 inhibitor project, plate reader, dry powder samples (AID 743021)
[2] = A549 cell cytotoxicity, dose response, cytotoxicity control, plate reader, cherry-pick, antagonist series (AID 743412);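 also: 0% = neutral control wells and -100% = positive control wells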
[3] = IGROV1 ovarian cancer cell cytotoxicity, dose response, PAX8 inhibitor project, plate reader, dry powder samples (AID 743043);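 also: more negative means fewer viable cells or more cytotoxicity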
[4] = IOSE-T80 ovarian epithelial cell cytotoxicity, dose response, cytotoxicity control for PAX8 inhibitor project, plate reader, dry powder samples (AID 743045);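 also: 0% = neutral control median and -100% = positive control median; more negative values mean more cell killing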
[5] = A2780 ovarian cancer cell cytotoxicity, dose response, cytotoxicity control, plate reader, dry powder samples (AID 743046);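 also: 0% = neutral control wells and -100% = cytotoxic reference compound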
[6] = NIH:OVCAR-3 ovarian cancer cell cytotoxicity, dose response, PAX8 inhibitor project, plate reader, dry powder samples (AID 743044); details: max activity: at 35 µM, stronger effect = lower value unless noted
[7] = Ring1 mRNA increase in mouse ESCs, confirmation, esBAF inhibitor project, cell-based, mouse ESC, RT-qPCR, cherry-pick (AID 743176;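 active = Ring1 gene expression raised more than 2-fold over untreated cells in both replicates at either tested dose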;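 also: Ring1 transcript normalised to actin housekeeping signal by TaqMan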); details: mouse ESC E14, Ring1 mRNA RT-qPCR fold change, stronger effect = higher value
[8] = Fgf4 mRNA decrease in mouse ESCs, confirmation, esBAF inhibitor project, cell-based, mouse ESC, RT-qPCR, cherry-pick (AID 743177;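 active = Fgf4 expression under 0.8 fold of control in both repeat measurements at one or both tested doses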;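 also: Fgf4 transcript normalised to actin in duplex TaqMan qPCR; cells exposed to compound for 24 h before lysis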); details: mouse ESC E14, Fgf4 mRNA qPCR fold change, stronger effect = lower value
[9] = esBAF inhibition via Bmi1 de-repression, confirmation, cell-based, RT-qPCR, mouse ESC, single point, cherry-pick (AID 743180;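 active = Bmi1 expression fold change above 6 at either tested concentration, seen in replicate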); details: mouse ESC E14, Bmi1 mRNA qPCR fold, stronger effect = higher value
[10] = A549 cell cytotoxicity, cytotoxicity control, plate reader, single point, cherry-pick (AID 743188); details: at 25 µM
[11] = HepG2 cell cytotoxicity, cytotoxicity control, plate reader, single point, cherry-pick (AID 743189; in the data active = activity change below about -50%); details: at 25 µM, stronger effect = lower value
[12] = HEK293 cell cytotoxicity, cytotoxicity control, plate reader, single point, cherry-pick (AID 743190; in the data active = activity change below about -38%, passing the limit was not always enough); details: at 25 µM

SMILES: CN(C(=O)OC(C)(C)C)c1ccc(-c2nc3ccccc3s2)cc1
- outcome [1]: inactive
- outcome [2]: inactive

SMILES: CC(C)c1cc(C(=O)OCC(=O)N2CCN(C(=O)c3ccco3)CC2)c(O)c(C(C)C)c1
- outcome [1]: inactive
- outcome [3]: inactive
- outcome [4]: inactive
- outcome [5]: inactive

SMILES: CCCC(=O)NC(c1ccc(C(C)C)cc1)c1ccc2cccnc2c1O (stereo unspecified)
- outcome [1]: inactive

SMILES: Cc1cc(C(C)(C)C)cc(C)c1Cn1c2[n+](c3ccc(C(F)(F)F)cc31)CCCCC2
- outcome [1]: inactive

SMILES: Cn1nnnc1Sc1ncnc2scc(-c3cccc(S(C)(=O)=O)c3)c12
- outcome [1]: inactive

SMILES: COc1cccc(C#Cc2ccc([C@@H]3[C@@H](C#N)N(C(=O)C4CCCCC4)[C@@H]3CO)cc2)c1
- outcome [1]: inactive
- outcome [3]: inactive
- outcome [6]: inactive
- outcome [4]: inactive
- outcome [5]: inactive

SMILES: N#C[C@@H]1[C@@H](c2ccc(C3=CCCCC3)cc2)[C@@H](CO)N1C(=O)NC1CCCCC1
- outcome [1]: inactive
- outcome [3]: inactive
- outcome [6]: inactive
- outcome [4]: inactive
- outcome [5]: inactive

SMILES: N#C[C@H]1[C@@H](c2ccc(C#Cc3cccc(F)c3)cc2)[C@@H](CO)N1C(=O)C1CCCC1
- outcome [6]: inactive
- outcome [4]: inactive

SMILES: O=C(Nc1cccnc1Cl)c1cc(-c2ccccc2O)on1
- fold change ([7]; Ring1 fold increase, at 7 µM): 1.22
- fold change ([7]; at 33 µM): 1 (inactive)
- Fgf4 expression fold change ([8]; Fgf4 expression, at 7 µM): 1.2
- Fgf4 expression fold change ([8]; at 33 µM): 1.05 (inactive)
- fold change ([9]; Bmi1 de-repression, at 7 µM): 1.07
- fold change ([9]; at 33 µM): 1.14 (inactive)
- cell viability change % (negative = cytotoxic) [10]: -9.75% (inactive)
- activity change, negative = inhibition [11]: -4.96% (inactive)
- activity change, negative = inhibition [12]: -13.7% (inactive)

SMILES: Cc1ccc2c(c1)c1c3n2CCN(CC(N)=O)C3CCC1 (stereo unspecified)
- outcome [1]: inactive

SMILES: COc1cc2ccccc2cc1C(=O)Nc1ccncc1
- fold change ([7]; Ring1 fold increase, at 7 µM): 1.36
- fold change ([7]; at 33 µM): 1.54 (inactive)
- Fgf4 expression fold change ([8]; Fgf4 expression, at 7 µM): 0.817
- Fgf4 expression fold change ([8]; at 33 µM): 1.21 (inactive)
- fold change ([9]; Bmi1 de-repression, at 7 µM): 1.73
- fold change ([9]; at 33 µM): 2.14 (inactive)
- cell viability change % (negative = cytotoxic) [10]: -3.23% (inactive)
- activity change, negative = inhibition [11]: -16.4% (inactive)
- activity change, negative = inhibition [12]: 6.79% (inactive)

SMILES: N#C[C@H]1N[C@H](CO)[C@@H]1c1ccc(C#Cc2ccccc2F)cc1
- outcome [1]: inactive
- outcome [4]: inactive
- outcome [5]: inactive

SMILES: CSC(=Nc1ccccc1)N=C(SCc1ccccc1)N(C)C
- outcome [1]: inactive

SMILES: Cn1c(CCN2CCCC2)nc2cc(NS(=O)(=O)c3ccc(Cl)cc3)ccc21
- outcome [1]: inactive
- outcome [4]: inactive
- outcome [5]: inactive

SMILES: CCOC(=O)c1c(-c2ccc(F)cc2)csc1NC(=O)CN1C(=O)NC2(CCCCC2C)C1=O (stereo unspecified)
- outcome [1]: inactive

SMILES: CN1c2ccccc2N(C)C1(C)c1ccccc1
- outcome [1]: inactive

SMILES: COC(=O)[C@@]1(CCS(=O)(=O)c2ccccc2)N=C(c2ccc(OCCCO)cc2)O[C@H]1c1ccccc1
- outcome [1]: inactive
- outcome [3]: inactive
- outcome [4]: inactive
- outcome [5]: inactive

SMILES: O=C(NN=Cc1ccc2c(c1)CCC2)c1ccccc1O
- fold change ([7]; Ring1 fold increase, at 7 µM): 1.13
- fold change ([7]; at 33 µM): 1.24 (inactive)
- Fgf4 expression fold change ([8]; Fgf4 expression, at 7 µM): 0.906
- Fgf4 expression fold change ([8]; at 33 µM): 0.972 (inactive)
- fold change ([9]; Bmi1 de-repression, at 7 µM): 1.51
- fold change ([9]; at 33 µM): 1.77 (inactive)
- cell viability change % (negative = cytotoxic) [10]: -5.69% (inactive)
- activity change, negative = inhibition [11]: -32.1% (inactive)
- activity change, negative = inhibition [12]: 0.295% (inactive)

SMILES: COc1ccccc1C#Cc1ccc([C@H]2[C@@H](CO)N(C(=O)C3CCCC3)[C@H]2C#N)cc1
- outcome [4]: inactive
- outcome [5]: inactive

SMILES: COc1cc(C2C3=C(COC3=O)Oc3cc4c(cc32)OCO4)cc(OC)c1O (stereo unspecified)
- outcome [1]: inactive

SMILES: CC(C)CCCCCCCCCCCCC(=O)NCC(=O)NC1C(C)OC(Nc2ncnc3nc[nH]c23)C(O)C1O (stereo unspecified)
- outcome [1]: inactive

SMILES: C[C@@H]1CN([C@H](C)CO)C(=O)c2cc(NS(=O)(=O)c3ccccc3)ccc2O[C@@H](C)CCCCO[C@@H]1CN(C)Cc1ccc(C(F)(F)F)cc1
- outcome [4]: inactive

SMILES: O=C(c1cc(-c2ccc(Cl)cc2)on1)N1CCN(c2ccccc2)CC1
- fold change ([7]; Ring1 fold increase, at 7 µM): 1.25
- fold change ([7]; at 33 µM): 1.06 (inactive)
- Fgf4 expression fold change ([8]; Fgf4 expression, at 7 µM): 1.02
- Fgf4 expression fold change ([8]; at 33 µM): 0.994 (inactive)
- fold change ([9]; Bmi1 de-repression, at 7 µM): 1.17
- fold change ([9]; at 33 µM): 1.27 (inactive)
- cell viability change % (negative = cytotoxic) [10]: -16.6% (inactive)
- activity change, negative = inhibition [11]: 9.34% (inactive)
- activity change, negative = inhibition [12]: -19.5% (inactive)

SMILES: O=C(c1ccc(Cl)cc1)c1cnc(Nc2ccccc2)s1
- fold change ([7]; Ring1 fold increase, at 7 µM): 1.37
- fold change ([7]; at 33 µM): 1.43 (inactive)
- Fgf4 expression fold change ([8]; Fgf4 expression, at 7 µM): 1.07
- Fgf4 expression fold change ([8]; at 33 µM): 0.927 (inactive)
- fold change ([9]; Bmi1 de-repression, at 7 µM): 1.41
- fold change ([9]; at 33 µM): 1.36 (inactive)
- cell viability change % (negative = cytotoxic) [10]: -9.73% (inactive)
- activity change, negative = inhibition [11]: -14.8% (inactive)
- activity change, negative = inhibition [12]: -18.7% (inactive)

SMILES: O=C(Nc1nc2ccccc2s1)c1ccc2sc([C@H]3C[C@H](O)[C@@H](CO)O3)nc2c1
- outcome [2]: inactive

SMILES: Cc1ccc(-c2cc(C(=O)N(C)Cc3cnn(C)c3C)c3cc(Br)ccc3n2)cc1
- outcome [2]: inactive

SMILES: CCc1ccn2cc(-c3cc(-c4ccccc4)no3)nc2c1
- outcome [2]: inactive

SMILES: COc1ccc(Nc2ncnc3sc(C)cc23)cc1
- fold change ([7]; Ring1 fold increase, at 7 µM): 1.32
- fold change ([7]; at 33 µM): 1.33 (inactive)
- Fgf4 expression fold change ([8]; Fgf4 expression, at 7 µM): 1.18
- Fgf4 expression fold change ([8]; at 33 µM): 1.26 (inactive)
- fold change ([9]; Bmi1 de-repression, at 7 µM): 1.3
- fold change ([9]; at 33 µM): 1.05 (inactive)
- cell viability change % (negative = cytotoxic) [10]: -6.19% (inactive)
- activity change, negative = inhibition [11]: -4.23% (inactive)
- activity change, negative = inhibition [12]: -3.92% (inactive)

SMILES: CC(Cc1cccs1)NC(=O)c1cccc(Cl)c1 (stereo unspecified)
- fold change ([7]; Ring1 fold increase, at 7 µM): 1.11
- fold change ([7]; at 33 µM): 1.07 (inactive)
- Fgf4 expression fold change ([8]; Fgf4 expression, at 7 µM): 1.02
- Fgf4 expression fold change ([8]; at 33 µM): 1.08 (inactive)
- fold change ([9]; Bmi1 de-repression, at 7 µM): 1.36
- fold change ([9]; at 33 µM): 1.53 (inactive)
- cell viability change % (negative = cytotoxic) [10]: -16% (inactive)
- activity change, negative = inhibition [11]: -51.2% (active)
- activity change, negative = inhibition [12]: -22.2% (inactive)
